Data on 38 compounds can be found in PubChem BioAssay (NCI).

About 83,000 compounds went through this panel and 20% of them were active in at least one assay; those are over-represented in the sample as a whole.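 In brief: 96-well plates, 48 h treatment, single concentration, percent growth endpoint.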 Unmarked numbers belong to inactive results. Activity calls are given as the source filed them. The calls were made as follows: active = growth percent below 10; inactive = the rest.

One experiment concerns SW-620 colon. The experiment in a line: NCI-60 one-dose screen, 48 h (100 = growth as untreated, 0 = no growth, -100 = all killed). To be noted: 10 µM unless noted.
In the case of `CCN(CC)CCC(=O)c1cccc2ccccc12`, the growth is 104%.

As for `COc1cc(C2C=C(C)N=C3SC=C(C)N32)cc(OC)c1OC` (stereo unspecified), the growth is -44.5% (active).

As to `O=C(CCCn1c2c(sc3ccccc32)c(=O)n2nnc(-c3ccccc3)c12)NCCc1cnc[nH]1`, the growth was -84.5% (active).

On to `O=c1oc2cc(OS(=O)(=O)c3ccc(F)cc3)ccc2c2c1CCCCC2`, for which the growth was 46.3%.

As to `C=C1C(=O)O[C@H]2[C@H]1CC/C(Cn1cc(-c3ccsc3)nn1)=C\CC[C@@]1(C)O[C@@H]21`, the growth is -71.3% (active).

For the compound `Cc1cc(NC(=O)COC(=O)c2sc3cc(F)ccc3c2Cl)no1`, the growth is 108%.

As to `CNC(=O)c1cc(Oc2ccc3c(c2)sc2nc(-c4ccc(Cl)cc4)cn23)ccn1`, the growth was 97.3%.

Turning to `O=C(NCCCN1CCN(CCCNC(=O)C2CCCCC2)CC1)C1CCCCC1`, the growth is 95%.

On to `COc1ccc(/C=C/C(=O)c2ccc(B(O)O)cc2)cc1O`, for which the growth is 28.5%.

Consider `NCCSC(c1ccccc1)(c1ccccc1)c1ccccc1`, for which the growth is 19.1%.

As to `COc1ccc(/C=C/C(=O)/C=C/c2cc3ccc(Cl)cc3[nH]c2=O)cc1`, the growth was 66.1%.

On to `CCn1cc(C2NC(=O)c3cc(F)ccc3N2)c2cccc(Cl)c21` (stereo unspecified), for which the growth is 20.8%.

Take `O=C(O)c1cn(C2CC2)c2cc(N3CCN(S(=O)(=O)c4ccc(Cl)c(Cl)c4)CC3)c(F)cc2c1=O`: the growth is 20.7%.

For `O=C(Nc1ccc(F)cc1)c1cc([N+](=O)[O-])ccc1O`, the growth was 76.5%.

As for `O=C(Nc1ccc(I)cc1)c1cc([N+](=O)[O-])ccc1O`, the growth is 35.2%.

Consider `CC(C)(C)OC(=O)N[C@@H](Cc1ccccc1)C(=O)N(Cc1ccccc1)C1(C(=O)NCc2ccccc2)CCN(Cc2ccccc2)CC1`, for which the growth was 22.9%.

Regarding `C=C1C(=O)O[C@H]2[C@H]1CC/C(COC(=O)NCc1cc(OC)cc(OC)c1)=C\CC[C@@]1(C)O[C@@H]21`, the growth is -50.5% (active).

On to `O=C(CN1CCN(c2cc3c(cc2F)c(=O)c(C(=O)O)cn3C2CC2)CC1)Nc1ccc(C(=O)/C=C/c2ccccc2)cc1`, for which the growth is 41%.

With `C=C1C(=O)O[C@H]2[C@H]1CC/C(COC(=O)NCCc1cccc(OC)c1)=C\CC[C@@]1(C)O[C@@H]21`, the growth was -10.8% (active).

With `COc1ccc(/C(=N/O)c2cc(OC)c(OC)c(OC)c2)c(OC)c1N`, the growth is 17.4%.

With `Cc1cccc(NC(=O)c2sc3nc4c(cc3c2N)CCCC4)c1`, the growth was 36%.

With `O=S(=O)(NCCNc1cc(-c2cn(-c3ccccc3)nc2-c2ccccc2)ccn1)c1ccc(F)cc1`, the growth was 95.4%.

For `COc1ccc(/C=C2\CCCC3=C2NC(C)=NC3c2ccc(OC)c(OC)c2)cc1OC` (stereo unspecified), the growth is -28.8% (active).

As to `N#Cc1ccc(NC(=O)c2ccc3cccnc3c2O)cc1`, the growth is 23.1%.

`Cc1sc(N=Nc2ccc(N(C)C)cc2)[n+]([O-])c1C`: the growth is 99.3%.

For `CCOC(=O)/C=C\C(=O)NC(N)=O`, the growth is 107%.

`CCSc1nnc(Nc2ccc(C(C)C)cc2)s1`: the growth was 84.1%.

Regarding `Clc1ccc([I+]c2ccc(Cl)cc2Cl)c(Cl)c1`, the growth was -43.4% (active).

With `CC(=O)n1cc([C@H]2CC[C@H](c3cn(C(C)=O)c4ccccc34)c3c2[nH]c2ccccc32)c2ccccc21`, the growth is 90.3%.

On to `O=c1c2cccc3c(Nc4ccc(F)cc4)ccc(c32)c2nc3ccccc3n12`, for which the growth was 88%.

Take `Clc1nc(-c2cccnc2)nc2sc3c(c12)CCCCCC3`: the growth is 106%.

For the compound `COc1cc(NC(=O)CCl)ccc(=O)c1`, the growth was 69.8%.

Take `CCn1cc(C(=O)O)c(=O)c2cc(F)c(N3CCN(S(=O)(=O)c4ccc(OC)c(OC)c4)CC3)cc21`: the growth was 113%.

As for `CC(=O)C1CCC(C)=CC1=O` (stereo unspecified), the growth was 103%.

On to `O=C(O)c1ccc(-n2cc(CNc3ccc(C(F)(F)F)cc3)c(-c3ccccc3)n2)cc1`, for which the growth was 98.2%.

As to `COc1cc(OC)c(C(=O)/C=C/c2ccc(C#N)cc2)c(OC)c1`, the growth was 9.15% (active).

Regarding `CCN(CC)CCCNc1nc(C)cc(Nc2ccc3nc(C)cc(N)c3c2)n1`, the growth is 117%.

For `Cc1ccnc2nc(C(=O)OCC(=O)Nc3ccc(-c4ccccc4)cc3)nn12`, the growth was 109%.

The next experiment deals with MCF7 breast. The description is as above. The settings on record: 10 µM unless noted.
Regarding `CCN(CC)CCC(=O)c1cccc2ccccc12`, the growth is 63.9%.

For the compound `COc1cc(C2C=C(C)N=C3SC=C(C)N32)cc(OC)c1OC` (stereo unspecified), the growth was -14.8% (active).

In the case of `O=C(CCCn1c2c(sc3ccccc32)c(=O)n2nnc(-c3ccccc3)c12)NCCc1cnc[nH]1`, the growth was -100% (active).

`O=c1oc2cc(OS(=O)(=O)c3ccc(F)cc3)ccc2c2c1CCCCC2`: the growth was 59.9%.

Turning to `C=C1C(=O)O[C@H]2[C@H]1CC/C(Cn1cc(-c3ccsc3)nn1)=C\CC[C@@]1(C)O[C@@H]21`, the growth was -72.6% (active).

With `Cc1cc(NC(=O)COC(=O)c2sc3cc(F)ccc3c2Cl)no1`, the growth was 106%.

On to `CNC(=O)c1cc(Oc2ccc3c(c2)sc2nc(-c4ccc(Cl)cc4)cn23)ccn1`, for which the growth is 72%.

As for `O=C(NCCCN1CCN(CCCNC(=O)C2CCCCC2)CC1)C1CCCCC1`, the growth is 95.7%.

As for `COc1ccc(/C=C/C(=O)c2ccc(B(O)O)cc2)cc1O`, the growth was 20.2%.

`NCCSC(c1ccccc1)(c1ccccc1)c1ccccc1`: the growth is 2.6% (active).

For `COc1ccc(/C=C/C(=O)/C=C/c2cc3ccc(Cl)cc3[nH]c2=O)cc1`, the growth was 25.2%.

Consider `CCn1cc(C2NC(=O)c3cc(F)ccc3N2)c2cccc(Cl)c21` (stereo unspecified), for which the growth was 15.5%.

Regarding `O=C(O)c1cn(C2CC2)c2cc(N3CCN(S(=O)(=O)c4ccc(Cl)c(Cl)c4)CC3)c(F)cc2c1=O`, the growth is 13.5%.

Consider `O=C(Nc1ccc(F)cc1)c1cc([N+](=O)[O-])ccc1O`, for which the growth was 61.5%.

As to `O=C(Nc1ccc(I)cc1)c1cc([N+](=O)[O-])ccc1O`, the growth was 18.9%.

For `CC(C)(C)OC(=O)N[C@@H](Cc1ccccc1)C(=O)N(Cc1ccccc1)C1(C(=O)NCc2ccccc2)CCN(Cc2ccccc2)CC1`, the growth is 25.2%.

With `C=C1C(=O)O[C@H]2[C@H]1CC/C(COC(=O)NCc1cc(OC)cc(OC)c1)=C\CC[C@@]1(C)O[C@@H]21`, the growth was 0.19% (active).

`O=C(CN1CCN(c2cc3c(cc2F)c(=O)c(C(=O)O)cn3C2CC2)CC1)Nc1ccc(C(=O)/C=C/c2ccccc2)cc1`: the growth was 12.5%.

`C=C1C(=O)O[C@H]2[C@H]1CC/C(COC(=O)NCCc1cccc(OC)c1)=C\CC[C@@]1(C)O[C@@H]21`: the growth was 14.7%.

`COc1ccc(/C(=N/O)c2cc(OC)c(OC)c(OC)c2)c(OC)c1N`: the growth was 21%.

Regarding `Cc1cccc(NC(=O)c2sc3nc4c(cc3c2N)CCCC4)c1`, the growth is 11.3%.

On to `O=S(=O)(NCCNc1cc(-c2cn(-c3ccccc3)nc2-c2ccccc2)ccn1)c1ccc(F)cc1`, for which the growth is 86.3%.

Regarding `COc1ccc(/C=C2\CCCC3=C2NC(C)=NC3c2ccc(OC)c(OC)c2)cc1OC` (stereo unspecified), the growth was 26.3%.

Turning to `N#Cc1ccc(NC(=O)c2ccc3cccnc3c2O)cc1`, the growth is 15.8%.

Regarding `Cc1sc(N=Nc2ccc(N(C)C)cc2)[n+]([O-])c1C`, the growth was 79.9%.

On to `CCOC(=O)/C=C\C(=O)NC(N)=O`, for which the growth is 96.3%.

As for `CCSc1nnc(Nc2ccc(C(C)C)cc2)s1`, the growth is 95.2%.

For `Clc1ccc([I+]c2ccc(Cl)cc2Cl)c(Cl)c1`, the growth was -30.9% (active).

For the compound `CC(=O)n1cc([C@H]2CC[C@H](c3cn(C(C)=O)c4ccccc34)c3c2[nH]c2ccccc32)c2ccccc21`, the growth was 63.7%.

For `O=c1c2cccc3c(Nc4ccc(F)cc4)ccc(c32)c2nc3ccccc3n12`, the growth was 10.1%.

For `Clc1nc(-c2cccnc2)nc2sc3c(c12)CCCCCC3`, the growth is 92.7%.

For `COc1cc(NC(=O)CCl)ccc(=O)c1`, the growth is 56.8%.

`CCn1cc(C(=O)O)c(=O)c2cc(F)c(N3CCN(S(=O)(=O)c4ccc(OC)c(OC)c4)CC3)cc21`: the growth was 100%.

Consider `CC(=O)C1CCC(C)=CC1=O` (stereo unspecified), for which the growth is 88.4%.

Take `O=C(O)c1ccc(-n2cc(CNc3ccc(C(F)(F)F)cc3)c(-c3ccccc3)n2)cc1`: the growth is 81.8%.

With `COc1cc(OC)c(C(=O)/C=C/c2ccc(C#N)cc2)c(OC)c1`, the growth is 13.8%.

As for `CCN(CC)CCCNc1nc(C)cc(Nc2ccc3nc(C)cc(N)c3c2)n1`, the growth was 92.8%.

As to `Cc1ccnc2nc(C(=O)OCC(=O)Nc3ccc(-c4ccccc4)cc3)nn12`, the growth is 105%.
